Growth inhibition, inhibition and outcome data for 20 compounds are collected here from PubChem BioAssay.

Values without a mark were called inactive. For some of these results: Potency and affinity values are given separately. The source made the active and inactive calls. Unless noted, how the calls were made is not given here.

As usually defined, the inhibition is the relative decrease from the control value, in per cent.

Assay [1] in a line: antimalarial activity against Dd2 strain (AID 2302;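 active means growth inhibition above 50% at the single 2 µM test dose, taken to imply half-maximal potency below 2 µM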;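 further: 0% = DMSO untreated growth and 100% = chloroquine plus artemisinin killed control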). The note with it: P. falciparum Dd2 in RBCs, LDH growth readout, 72 h; at 2 µM; stronger effect = higher value.
The nature of assay [2]: human hepatoma cell viability loss – ATP luminescence, cytotoxicity control for P. falciparum antimalarial project, primary screen (AID 2303;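 active means inhibition above 50%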;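 further: 0% = DMSO wells and 100% = digitonin-killed cells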). The note with it: HepG2 viability, 24-48 h, at 10 µM, stronger effect = higher value.
Assay [3] has as its target L-lactate dehydrogenase (Plasmodium falciparum (isolate CDC / Honduras)) (UniProt Q27743). Put plainly: PfLDH activity inhibition – cell lysate, 3D7 strain, counter-screen for P. falciparum growth inhibition project (AID 2304).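 Further: 0% = vehicle and 100% = reference inhibitor.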 The note with it: P. falciparum 3D7 crude extract, LDH APAD/NBT absorbance; at 2 µM; stronger effect = higher value.
Assay [4] is described as follows: inhibition of 3D7 malaria parasite growth – strain 3D7 (AID 2306).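 Further: 0% = DMSO wells and 100% = chloroquine plus artemisinin control wells.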 The note with it: P. falciparum 3D7 erythrocytic growth, LDH absorbance, 72 h; at 2 µM; stronger effect = higher value.
For assay [5], the target named is Calcium-dependent protein kinase 1 (Plasmodium falciparum (isolate 3D7)) (UniProt P62344). The assay can be described thus: PfCDPK1 kinase inhibitors, biochemical, TCAMS library (AID 1159585; cut-off not given, nearly all actives have IC50 up to about 0.98 µM;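 further: inhibitors leave more ATP so luminescence rises with inhibition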). As to conditions: recombinant PfCDPK1, Kinase-Glo ATP depletion luminescence.
Sequence of Calcium-dependent protein kinase 1 (Plasmodium falciparum (isolate 3D7)) (P62344 whole entry, looked up): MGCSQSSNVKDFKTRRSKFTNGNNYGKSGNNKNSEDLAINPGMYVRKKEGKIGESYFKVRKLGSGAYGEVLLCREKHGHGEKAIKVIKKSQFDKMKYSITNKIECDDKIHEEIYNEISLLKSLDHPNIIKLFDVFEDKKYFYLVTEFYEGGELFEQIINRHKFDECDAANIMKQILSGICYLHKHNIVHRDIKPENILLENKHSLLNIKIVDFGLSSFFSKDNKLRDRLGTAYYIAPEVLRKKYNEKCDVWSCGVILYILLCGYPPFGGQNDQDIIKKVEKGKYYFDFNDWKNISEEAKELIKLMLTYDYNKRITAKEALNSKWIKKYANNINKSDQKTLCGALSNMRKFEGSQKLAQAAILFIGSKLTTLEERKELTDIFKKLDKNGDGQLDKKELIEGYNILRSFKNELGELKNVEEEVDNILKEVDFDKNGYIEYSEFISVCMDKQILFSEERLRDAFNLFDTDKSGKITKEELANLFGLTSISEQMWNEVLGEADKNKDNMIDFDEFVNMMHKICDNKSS
Assay [6] addresses Plasmodium falciparum protein kinase 6 (PK6, PF3D7_1337100) (UniProt Q8IDW1). The assay can be described thus: PfPK6 kinase inhibitors, biochemical, TCAMS library (AID 1159586). The note with it: recombinant PfPK6, Kinase-Glo ATP depletion luminescence. (Kinase-Glo reads ATP consumption through a luciferase reaction.)
The target of assay [7] is Protein kinase 7 (PK7), Plasmodium falciparum 3D7 (PF3D7_0213400) (UniProt Q7YTF7). The assay can be described thus: inhibition of Plasmodium PK7 catalytic activity – biochemical, TCAMS antimalarial set, Kinase-Glo luminescence (AID 1159587). As to conditions: recombinant PfPK7, Kinase-Glo ATP depletion luminescence.
Sequence of Protein kinase 7 (PK7), Plasmodium falciparum 3D7 (PF3D7_0213400) (Q7YTF7 1-343): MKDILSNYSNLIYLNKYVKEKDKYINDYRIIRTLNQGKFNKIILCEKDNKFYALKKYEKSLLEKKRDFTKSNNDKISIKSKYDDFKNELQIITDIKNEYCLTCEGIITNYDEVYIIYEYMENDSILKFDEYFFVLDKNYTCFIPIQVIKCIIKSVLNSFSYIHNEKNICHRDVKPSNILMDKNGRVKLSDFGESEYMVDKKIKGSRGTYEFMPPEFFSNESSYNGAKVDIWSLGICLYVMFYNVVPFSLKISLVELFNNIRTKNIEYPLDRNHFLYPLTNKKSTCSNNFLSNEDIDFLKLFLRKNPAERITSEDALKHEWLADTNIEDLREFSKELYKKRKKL
In assay [8] the target is Calcium-dependent protein kinase 4 (Plasmodium falciparum (isolate 3D7)) (UniProt Q8IBS5). The assay can be described thus: PfCDPK4 kinase inhibitors, biochemical, TCAMS library (AID 1159588; cut-off not given, nearly all actives have IC50 up to about 0.91 µM). As to conditions: recombinant PfCDPK4, Kinase-Glo ATP depletion luminescence.
Sequence of Calcium-dependent protein kinase 4 (Plasmodium falciparum (isolate 3D7)) (Q8IBS5 whole entry, looked up): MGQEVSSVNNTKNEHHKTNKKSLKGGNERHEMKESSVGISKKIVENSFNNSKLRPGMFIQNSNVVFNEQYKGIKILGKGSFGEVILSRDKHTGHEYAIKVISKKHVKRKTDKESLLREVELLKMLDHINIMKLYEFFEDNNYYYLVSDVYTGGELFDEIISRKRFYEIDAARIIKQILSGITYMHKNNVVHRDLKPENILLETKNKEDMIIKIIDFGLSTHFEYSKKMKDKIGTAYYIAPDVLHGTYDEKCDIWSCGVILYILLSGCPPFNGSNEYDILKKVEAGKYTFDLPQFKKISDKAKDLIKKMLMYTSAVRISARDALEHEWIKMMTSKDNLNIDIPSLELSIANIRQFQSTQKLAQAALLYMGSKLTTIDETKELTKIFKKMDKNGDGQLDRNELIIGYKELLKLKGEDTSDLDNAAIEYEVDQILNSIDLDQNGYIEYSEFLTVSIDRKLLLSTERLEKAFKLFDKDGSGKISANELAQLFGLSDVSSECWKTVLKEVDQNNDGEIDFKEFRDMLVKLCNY

Sequence of L-lactate dehydrogenase (Plasmodium falciparum (isolate CDC / Honduras)) (Q27743 whole entry, looked up): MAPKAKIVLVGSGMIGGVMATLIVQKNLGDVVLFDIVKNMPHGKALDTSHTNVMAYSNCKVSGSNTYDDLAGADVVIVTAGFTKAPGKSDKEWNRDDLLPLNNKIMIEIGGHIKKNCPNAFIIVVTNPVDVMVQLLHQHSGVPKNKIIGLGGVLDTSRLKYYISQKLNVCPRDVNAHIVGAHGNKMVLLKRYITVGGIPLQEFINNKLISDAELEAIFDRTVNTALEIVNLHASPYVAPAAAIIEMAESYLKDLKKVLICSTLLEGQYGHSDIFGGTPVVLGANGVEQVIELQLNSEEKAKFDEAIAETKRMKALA
Sequence of Plasmodium falciparum protein kinase 6 (PK6, PF3D7_1337100) (Q8IDW1 1-305): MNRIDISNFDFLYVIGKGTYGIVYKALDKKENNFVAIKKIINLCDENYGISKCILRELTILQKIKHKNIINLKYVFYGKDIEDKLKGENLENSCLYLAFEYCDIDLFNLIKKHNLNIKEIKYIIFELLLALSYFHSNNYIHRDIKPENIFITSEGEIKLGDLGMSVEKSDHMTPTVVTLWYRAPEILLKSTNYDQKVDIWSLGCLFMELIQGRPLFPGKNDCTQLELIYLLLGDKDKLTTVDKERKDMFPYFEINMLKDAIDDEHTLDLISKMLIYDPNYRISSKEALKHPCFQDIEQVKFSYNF

In the case of `COc1cccc(-c2cc(C(F)(F)F)n3ncc(C(=O)Nc4cc(Cl)ccc4O)c3n2)c1`, the growth inhibition in assay [1] and in assay [4] was 99% (active) in each case. The figures for the inhibition in assay [2] and in assay [3] were -9% and 5%, respectively. Further, the result in assay [5], in assay [6], in assay [7] and in assay [8] was inactive.

As to `Cc1cccc(C)c1C1CCN(CCCCNC(=O)c2cc3ccccc3[nH]2)CC1`, the growth inhibition in assay [1] was 18%; in assay [4], 90% (active). In addition, the figures for the inhibition in assay [2] and in assay [3] were 46% and 4%, respectively. Also, the outcome in assay [5], in assay [6], in assay [7] and in assay [8] was inactive.

Take `Cc1nnc(NC(=O)c2cn(-c3ccccc3)nc2-c2ccccc2C)o1`: the growth inhibition in assay [1] was 87% (active); in assay [4], 93% (active). Further, the inhibition in assay [2] is 37%; in assay [3], 1%. Further, the outcome in assay [5], in assay [6], in assay [7] and in assay [8] was inactive.

Take `COc1nc2c(CCN3CCC(NCc4ccc5c(n4)NC(=O)CO5)CC3)c(Cl)cnc2cc1F`: the growth inhibition is 40% in assay [1] and 99% (active) in assay [4]. The inhibition in assay [2] was 17%; in assay [3] it was -9%. In addition, the outcome in assay [5], in assay [6], in assay [7] and in assay [8] was inactive.

In the case of `COc1cccc(CN2CCCC(COC(c3ccc(F)cc3)c3ccc(F)cc3)C2)c1O` (stereo not given), the growth inhibition is 100% (active) in assay [1] and 98% (active) in assay [4]. Besides, the inhibition in assay [2] is 24%; in assay [3], 4%. Moreover, the result in assay [5], in assay [6], in assay [7] and in assay [8] was inactive.

In the case of `COc1ccccc1C1CCN(C2CCC(NC(=O)c3cc4cc(C(C)C)ccc4[nH]3)CC2)CC1` (stereo not given), the growth inhibition in assay [1] is 98% (active); in assay [4], 101% (active). Besides, the values for the inhibition in assay [2] and in assay [3] were 100% (active) and -4%, respectively. Further, the outcome in assay [5], in assay [6], in assay [7] and in assay [8] was inactive.

In the case of `CS(=O)(=O)N(CC(O)Cn1c2ccc(Cl)cc2c2cc(Cl)ccc21)c1ccccc1` (stereo not given), the growth inhibition in assay [1] was 98% (active); in assay [4] it was 101% (active). The inhibition is 2% in assay [2] and 0% in assay [3]. The outcome in assay [5], in assay [6], in assay [7] and in assay [8] was inactive.

As to `Clc1cc(Nc2ncnc3sc(C#Cc4ncc[nH]4)cc23)ccc1OCc1ccccn1`, the growth inhibition in assay [1] is 6%; in assay [4], 101% (active). The inhibition in assay [2] is 10%; in assay [3], -3%. The result in assay [5], in assay [6], in assay [7] and in assay [8] was inactive.

As for `N#CN1CC[C@H](CS(=O)(=O)c2cccc(Br)c2)C1`, the values for the growth inhibition in assay [1] and in assay [4] were 74% (active) and 88% (active), respectively. For the same compound, the inhibition was 8% in assay [2] and -2% in assay [3]. In addition, the result in assay [5], in assay [6], in assay [7] and in assay [8] was inactive.

Turning to `O=C1OC2(CN1CC1CCN(Cc3ccc(-n4ccnc4)cc3)C1)c1ccccc1-c1ccccc12` (stereo not given), the growth inhibition is -5% in assay [1] and 96% (active) in assay [4]. Moreover, the values for the inhibition in assay [2] and in assay [3] were 25% and -2%, respectively. For the same compound, the outcome in assay [5], in assay [6], in assay [7] and in assay [8] was inactive.

Regarding `COc1cc(C)nc2ccc(NC(=O)Nc3cccc4ccccc34)cc12`, the growth inhibition in assay [1] is 48%; in assay [4], 91% (active). Besides, the inhibition in assay [2] is 27%; in assay [3], -3%. Besides, the outcome in assay [5], in assay [6], in assay [7] and in assay [8] was inactive.

Consider `CC(C)[C@H]1CC[C@H](C)C[C@@H]1OC(=O)N[C@@H](Cc1ccc(O)cc1)C(=O)NC1CCN(Cc2ccc(OCCCN(C)C)cc2)C1` (stereo not given in full), for which the growth inhibition in assay [1] is 64% (active); in assay [4] it was 99% (active). Moreover, the inhibition in assay [2] is 27%; in assay [3], 4%. The outcome in assay [5], in assay [6], in assay [7] and in assay [8] was inactive.

Regarding `Nc1nccc2ccc(-c3cccc(O)c3)cc12`, the growth inhibition in assay [1] was 71% (active); in assay [4], 95% (active). Moreover, the inhibition was 43% in assay [2] and 7% in assay [3]. Further, the outcome in assay [5], in assay [6], in assay [7] and in assay [8] was inactive.

Consider `O=C(c1ccc(-c2cnc3[nH]cc(-c4ccc(C(=O)N5CCOCC5)cc4)c3c2)cc1)N1CCOCC1`, for which the growth inhibition in assay [1] was -3%; in assay [4], 91% (active). Moreover, the results for the inhibition in assay [2] and in assay [3] were 19% and -4%, respectively. Further, the result in assay [5], in assay [6], in assay [7] and in assay [8] was inactive.

`CCCNCc1ccc(-c2ccc(CN(CC3CCCO3)C(=O)COc3ccccc3Cl)cc2)nc1` (stereo not given): the growth inhibition in assay [1] is 11%; in assay [4] it was 89% (active). Besides, the inhibition in assay [2] was 5%; in assay [3], -3%. For the same compound, the result in assay [5], in assay [6], in assay [7] and in assay [8] was inactive.

On to `CCSc1nc2sc3c(c2c(=O)n1-c1ccccc1)CCN(C)C3`, for which the values for the growth inhibition in assay [1] and in assay [4] were 71% (active) and 83% (active), respectively. For the same compound, the inhibition in assay [2] is 16%; in assay [3], -3%. Moreover, the outcome in assay [5], in assay [6], in assay [7] and in assay [8] was inactive.

Turning to `COc1cc(-n2cnc3cc(-c4ccc(Cl)cc4)sc3c2=O)ccc1OCCN1CCC(c2cccc(NC(C)=O)c2)CC1`, the growth inhibition in assay [1] was 80% (active); in assay [4] it was 99% (active). Besides, the inhibition in assay [2] is 61% (active); in assay [3] it was -4%. Further, the result in assay [5], in assay [6], in assay [7] and in assay [8] was inactive.

For `CC(=O)Nc1nc(C(=O)Nc2ccc(-c3cccc(-c4nc5c(C)cccc5[nH]4)c3)cc2)cs1`, the growth inhibition in assay [1] is 73% (active); in assay [4] it was 101% (active). Also, the inhibition in assay [2] was 100% (active); in assay [3], -4%. Moreover, the result in assay [5], in assay [6], in assay [7] and in assay [8] was inactive.

On to `c1ccc(-c2[nH]c3ccccc3c2CN2CCC(N3CCCCC3)CC2)nc1`, for which the growth inhibition in assay [1] was 82% (active); in assay [4], 101% (active). The inhibition in assay [2] is 13%; in assay [3], -3%. The result in assay [5], in assay [6], in assay [7] and in assay [8] was inactive.

With `Clc1cccc(C=NNc2ccnc3ccccc23)c1`, the results for the growth inhibition in assay [1] and in assay [4] were 44% and 102% (active), respectively. Besides, the results for the inhibition in assay [2] and in assay [3] were 5% and 4%, respectively. Moreover, the outcome in assay [5], in assay [6], in assay [7] and in assay [8] was inactive.
